Data on nine compounds can be found in PubChem BioAssay (Tox21).

A short description of assay [1]: qHTS assay to identify small molecule agonists of the peroxisome proliferator-activated receptor delta (PPARd) signaling pathway - cell viability counter screen (AID 743211). Note: % is set by controls: 0 for no effect and ±100 for the full control effect; nearly all actives have a fitted effect of over 55% in size. The method in brief: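 Multiplexed format: after the 2 h room-temperature LiveBLAzer B/G FRET step, CellTiter-Glo was added to the same wells. Luminescence after 30 min gave cell viability; compound exposure was 17 h at 37C.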

Assay [2] concerns the target Peroxisome proliferator-activated receptor delta (Homo sapiens) (UniProt Q03181). Put plainly: qHTS assay to identify small molecule agonists of the peroxisome proliferator-activated receptor delta (PPARd) signaling pathway (AID 743212; calls by dose curve;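 note: HEK293H cells with PPARd UAS beta-lactamase reporter GeneBLAzer system; % is set by controls: 0 for no effect and ±100 for the full control effect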). The method in brief: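 Beta-lactamase reporter readout: a ratiometric FRET signal from the LiveBLAzer substrate after 2 h at room temperature. Compound exposure at 37 °C in PPARδ-bla HEK293H cells driven by an upstream activator sequence.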
Background: In qHTS, concentration-response curves come from the screen itself.

The nature of assay [3]: qHTS assay to identify small molecule antagonists of the peroxisome proliferator-activated receptor delta (PPARd) signaling pathway - cell viability counter screen (AID 743213). Note: % is set by controls: 0 for no effect and ±100 for the full control effect; nearly all actives have a fitted effect of over 50% in size. The method in brief:
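Viability counter-screen, qHTS format: PPARd-bla HEK293H, L165041 300 nM final, 17 h compound exposure at 37 C, CellTiter-Glo luminescence after 30 min RT.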

The target of assay [4] is Peroxisome proliferator-activated receptor delta (Homo sapiens) (UniProt Q03181). Put plainly: qHTS assay to identify small molecule antagonists of the peroxisome proliferator-activated receptor delta (PPARd) signaling pathway (AID 743215; active = well fitted inhibition curve with a large enough effect in the signal ratio in the repeat runs, not every such curve was filed as active; the % refers to the signal ratio;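 note: cells stimulated with agonist L165041 at 300 nM final during compound exposure; series mostly up to about 62 µM; % is set by controls: 0 for no effect and ±100 for the full control effect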). The method in brief:
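Screen format: qHTS, antagonist mode. HEK293H PPARd-bla cells received compound and 300 nM L165041 (final), 17 h, 37 C. Beta-lactamase detected via FRET substrate fluorescence, 2 h, room temperature.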

Assay [5] in a line: qHTS assay to identify small molecule agonists of the farnesoid-X-receptor (FXR) signaling pathway - cell viability counter screen (AID 743218). Note: % is set by controls: 0 for no effect and ±100 for the full control effect; nearly all actives have a fitted effect of over 45% in size. The procedure, abridged:
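Same-well cytotoxicity check on FXR-UAS-bla HEK 293T cells: 5 h attachment, 16 h compound at 37 C, CellTiter-Glo luminescence read at room temperature after 30 min.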

A short description of assay [6]: qHTS assay to identify small molecule antagonists of the farnesoid-X-receptor (FXR) signaling pathway - cell viability counter screen (AID 743221; active = well fitted cell-killing curve with a large enough effect in the repeat runs, not every such curve was filed as active; note: % is set by controls: 0 for no effect and ±100 for the full control effect; nearly all actives have a fitted effect of over 50% in size). The procedure, abridged: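 CellTiter-Glo, 30 min RT, luminescence; same wells as the LiveBLAzer FRET read. Cells: FXR-UAS-bla HEK 293T. Treatment: compound with chenodeoxycholic acid 50 uM final, 16 h at 37 C.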
The nature of assay [7]: qHTS assay to identify small molecule agonists of the NFkB signaling pathway (AID 1159509; active = well fitted curve in the direction sought with a large enough effect in the signal ratio in the repeat runs, not every such curve was filed as active; the % refers to the signal ratio; note: series mostly up to about 61 µM; % is set by controls: 0 for no effect and ±100 for the full control effect). The procedure, abridged:
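Pathway activation was measured in ME-180 cells stably expressing beta-lactamase under NF-kB response element control. Substrate cleavage was read as the 460/530 nm emission shift after 5 hr compound incubation.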

The nature of assay [8]: qHTS assay to identify small molecule agonists of the NFkB signaling pathway - cell viability counter screen (AID 1159515; calls by dose curve; note: series mostly up to about 61 µM; % is set by controls: 0 for no effect and ±100 for the full control effect; nearly all actives have a fitted effect of over 55% in size). The procedure, abridged:
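Counter screen run alongside the NFkB-bla agonist assay: ME-180 reporter cells exposed to compounds for 5 hr, then lysed with CellTiter-Glo in the same wells. Luminescence, read after 30 min, reflects viable cells.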

A short description of assay [9]: qHTS assay to identify small molecule agonists of the endoplasmic reticulum stress response signaling pathway (AID 1159516; active = well fitted activation curve with a large enough effect in the signal ratio in the repeat runs, not every such curve was filed as active; the % refers to the signal ratio; note: % is set by controls: 0 for no effect and ±100 for the full control effect). The method in brief:
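For this screen, HeLa cells stably carrying beta-lactamase under the ER stress response element received test compounds, positive controls or DMSO for 5 hr at 37 C; B/G FRET substrate was then added and dual-wavelength emission recorded.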

The nature of assay [10]: qHTS assay to identify small molecule agonists of the AP-1 signaling pathway - cell viability counter screen (AID 1159525; calls by dose curve; note: nearly all actives have a fitted effect of over 55% in size). The procedure, abridged: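 Intracellular ATP by Cell Titer Glo luminescence (30 min, RT) in the same ME-180 AP-1-bla wells after the 5 h compound exposure at 37 °C. Normalised to tetra n-octyl ammonium bromide and DMSO controls.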
The nature of assay [11]: qHTS assay to identify small molecule agonists of the AP-1 signaling pathway (AID 1159526; calls by dose curve; note: % is set by controls: 0 for no effect and ±100 for the full control effect).
A short description of assay [12]: qHTS assay to identify small molecule antagonists of the vitamin D receptor (VDR) signaling pathway - cell viability counter screen (AID 743225). Note: % is set by controls: 0 for no effect and ±100 for the full control effect; nearly all actives have a fitted effect of over 50% in size. The method in brief:
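Cytotoxicity toward the VDR-bla HEK 293T line was scored by ATP-based CellTiter-Glo luminescence, read in the wells already used for the beta-lactamase readout after 16 h compound treatment under 3 nM 1-alpha,25-dihydroxyvitamin D3 stimulation.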

Assay [13] in a line: qHTS assay to identify small molecule antagonists of the retinoid-related orphan receptor gamma (ROR-gamma) signaling pathway - cell viability counter screen (AID 1159520). Note: % is set by controls: 0 for no effect and ±100 for the full control effect; nearly all actives have a fitted effect of over 50% in size. The method in brief:
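Cytotoxicity was read from cellular ATP (CellTiter-Glo luminescence) after 16 hr at 37 C with 1 uM doxycycline induction. The inducer was added 2 hr after compound transfer to Tet-on ROR gamma CHO cells.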

For assay [14], the target named is Nuclear receptor ROR-gamma (Homo sapiens) (UniProt P51449). Kind of assay: qHTS assay to identify small molecule antagonists of the retinoid-related orphan receptor gamma (ROR-gamma) signaling pathway (AID 1159521; note: nearly all actives have a fitted effect of over 50% in size; note: potency is the fitted concentration of half-maximal effect). The procedure, abridged:
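Readout: ONE-Glo luciferase luminescence, 30 min at room temperature. System: Tet-on RORγ CHO, RORE-LUC. Sequence: compound 2 h, doxycycline 1 uM final, 16 h at 37 C.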

Assay [15] has as its target Vitamin D3 receptor (Homo sapiens) (UniProt P11473). Put plainly: qHTS assay to identify small molecule agonists of the vitamin D receptor (VDR) signaling pathway (AID 743222; calls by dose curve; note: % is set by controls: 0 for no effect and ±100 for the full control effect). The procedure, abridged: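 Using LiveBLAzer B/G FRET detection, agonism was scored in VDR-bla cells exposed overnight (16 h, 37C) to DMSO-dissolved compounds; substrate incubation was 2 h at room temperature.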

The target is the same in assay [16]. Put plainly: qHTS assay to identify small molecule antagonists of the vitamin D receptor (VDR) signaling pathway (AID 743223; active = well fitted inhibition curve with a large enough effect in the signal ratio in the repeat runs, not every such curve was filed as active; the % refers to the signal ratio; note: % is set by controls: 0 for no effect and ±100 for the full control effect). The procedure, abridged: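 After VDR-bla cells are plated and left 4 h at 37C, DMSO-dissolved compounds and 3 nM (final) calcitriol agonist are added. Incubation continues 16 h at 37C; FRET beta-lactamase substrate then develops 2 h at room temperature.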

Assay [17] in a line: qHTS assay to identify small molecule agonists of the vitamin D receptor (VDR) signaling pathway - cell viability counter screen (AID 743224). The method in brief: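 Counter screen for cytotoxicity: VDR-bla cells at 2,000 cells/well, 16 h compound exposure, then CellTiter-Glo luminescence after the beta-lactamase measurement.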
Assay [18] has as its target Bile acid receptor (Homo sapiens) (UniProt Q96RI1). Put plainly: qHTS assay to identify small molecule agonists of the farnesoid-X-receptor (FXR) signaling pathway (AID 743220; active = well fitted activation curve with a large enough effect in the signal ratio in the repeat runs, not every such curve was filed as active; the % refers to the signal ratio; note: % is set by controls: 0 for no effect and ±100 for the full control effect). The procedure, abridged: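 FXR-UAS-bla HEK 293T cells carrying a UAS-driven beta-lactamase reporter were plated for 5 h at 37C/5% CO2, then exposed to DMSO-dissolved Tox21 10K compounds for 16 h at 37C. A LiveBLAzer B/G FRET substrate was loaded for 2 h at room temperature before fluorescence reading.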

The target is the same in assay [19]. Kind of assay: qHTS assay to identify small molecule antagonists of the farnesoid-X-receptor (FXR) signaling pathway (AID 743217; active = well fitted inhibition curve with a large enough effect in the signal ratio in the repeat runs, not every such curve was filed as active; the % refers to the signal ratio; note: % is set by controls: 0 for no effect and ±100 for the full control effect). The method in brief: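 Quantitative HTS, beta-lactamase reporter format: FXR-UAS-bla HEK 293T cells co-treated 16 h at 37 °C with compounds and 50 uM final chenodeoxycholic acid, then read by B/G FRET fluorescence.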

Results filed as inconclusive are left out. Values without a mark were called inactive. The source made the active and inactive calls. Unless noted, calls come from the whole dose curve; as a rule, active = well fitted curve in the direction sought with a large enough effect in the repeat runs; inconclusive = weak or mixed curves; inactive = no such curve, though single readings can be large; an effect the other way counts as inactive or inconclusive.

Chain of Bile acid receptor (Homo sapiens) (Q96RI1 whole entry, looked up): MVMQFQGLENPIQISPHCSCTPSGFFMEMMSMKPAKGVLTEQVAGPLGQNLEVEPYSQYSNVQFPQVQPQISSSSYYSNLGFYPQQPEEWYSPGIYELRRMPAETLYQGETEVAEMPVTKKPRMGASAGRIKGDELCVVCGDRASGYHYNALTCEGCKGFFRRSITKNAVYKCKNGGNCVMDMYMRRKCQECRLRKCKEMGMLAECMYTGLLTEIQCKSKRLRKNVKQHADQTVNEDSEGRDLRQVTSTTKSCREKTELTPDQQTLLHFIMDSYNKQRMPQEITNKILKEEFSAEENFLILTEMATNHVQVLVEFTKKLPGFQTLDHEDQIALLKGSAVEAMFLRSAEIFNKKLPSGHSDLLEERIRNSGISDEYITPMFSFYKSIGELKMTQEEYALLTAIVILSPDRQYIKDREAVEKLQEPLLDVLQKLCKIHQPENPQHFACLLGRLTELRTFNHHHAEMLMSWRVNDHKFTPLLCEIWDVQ
Chain of Peroxisome proliferator-activated receptor delta (Homo sapiens) (Q03181 whole entry, looked up): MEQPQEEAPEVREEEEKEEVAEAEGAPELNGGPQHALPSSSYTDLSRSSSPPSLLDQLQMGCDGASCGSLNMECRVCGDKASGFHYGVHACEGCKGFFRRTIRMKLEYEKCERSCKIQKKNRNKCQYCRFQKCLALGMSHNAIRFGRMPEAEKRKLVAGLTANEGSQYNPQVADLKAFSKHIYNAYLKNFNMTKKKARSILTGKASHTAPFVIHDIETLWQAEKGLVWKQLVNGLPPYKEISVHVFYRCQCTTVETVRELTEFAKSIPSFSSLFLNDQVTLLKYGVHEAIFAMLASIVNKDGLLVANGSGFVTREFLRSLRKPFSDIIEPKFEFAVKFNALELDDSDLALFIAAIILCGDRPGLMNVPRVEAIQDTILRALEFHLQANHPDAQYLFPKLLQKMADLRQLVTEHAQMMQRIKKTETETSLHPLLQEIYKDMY
Chain of Vitamin D3 receptor (Homo sapiens) (P11473 whole entry, looked up): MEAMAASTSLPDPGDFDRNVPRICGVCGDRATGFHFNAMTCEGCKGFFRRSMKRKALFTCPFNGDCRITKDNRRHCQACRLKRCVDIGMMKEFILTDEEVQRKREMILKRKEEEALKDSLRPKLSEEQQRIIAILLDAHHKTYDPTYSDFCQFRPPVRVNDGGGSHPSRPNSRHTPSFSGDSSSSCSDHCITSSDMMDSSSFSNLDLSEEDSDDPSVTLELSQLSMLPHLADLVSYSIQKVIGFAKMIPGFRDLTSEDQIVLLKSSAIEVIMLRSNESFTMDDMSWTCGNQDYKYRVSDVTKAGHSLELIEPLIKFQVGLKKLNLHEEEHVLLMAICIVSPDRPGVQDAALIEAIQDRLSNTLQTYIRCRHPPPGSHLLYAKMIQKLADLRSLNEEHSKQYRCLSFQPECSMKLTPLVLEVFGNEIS

For `Cc1nnc(SCC2=C(C(=O)O)N3C(=O)[C@@H](NC(=O)Cn4cnnn4)[C@H]3SC2)s1`, the Potency result in [1], in assay [3], in [5] and in assay [11] was “inactive” in each case. For the same compound, the outcome in assay [2], in assay [4], in assay [6], in assay [7], in assay [8] and in assay [9] was inactive. The compound was called inactive in assay [10].

`COC(=O)c1ccc2cc(C(=O)OC)ccc2c1`: the Potency result in [1], in [5] and in assay [12] was “inactive” throughout. Moreover, the outcome in assay [2], in [6], in assay [7], in assay [8] and in assay [9] was inactive. Besides, the activity, negative = cytotoxicity in [13] is -0.583% [at 19 µM]. Also, the activity change, negative = inhibition in assay [14] is 0.445% [at 19 µM]. Further, the viability change, negative = cytotoxic in assay [10] was 2.85% [at 15.8 µM].

For `CCc1cc(Cl)c(OC)c(C(=O)NC[C@@H]2CCCN2CC)c1O`, the Potency entry in [1], in [3], in assay [17], in assay [12], in [13] and in [14] was “inactive” each time. Further, the compound was called inactive in [2], in [4], in assay [15], in assay [16], in assay [7] and in [8]. The compound was classed as inactive in assay [9] and in [10].

Take `O=c1oc2c(O)c(O)cc3c(=O)oc4c(O)c(O)cc1c4c23`: the Potency result in assay [1], in assay [3], in [5], in assay [17] and in assay [12] was “inactive” in each case. Also, the outcome in assay [18], in assay [6], in assay [15], in assay [16], in [7] and in assay [8] was inactive. The call in assay [9] was inactive. In addition, the activity, negative = cytotoxicity in assay [13] was 0.685% [at 19 µM]. Also, in [10], the viability change, negative = cytotoxic is 7.4% [at 15.8 µM]. The activation in assay [11] is 21.4% [at 15.8 µM].

Turning to `CCOc1ccccc1N`, the Potency entry in assay [1], in assay [3], in assay [5], in assay [17], in assay [12] and in assay [13] was “inactive” in each case. The compound was called inactive in assay [6], in assay [15], in assay [16], in assay [7], in [8] and in assay [9]. Also, the compound was called inactive in assay [10]. In [14], the Potency was 54.1 µM (active).

`Cc1onc(-c2ccccc2)c1C(=O)Cl`: the Potency entry in assay [1], in [3], in assay [5], in assay [17], in [12] and in assay [11] was “inactive” in each case. For the same compound, the compound was classed as inactive in assay [18], in [6], in [15], in [7], in assay [8] and in assay [9]. The outcome in [10] was inactive.

As for `CN1CCN(c2c(F)cc3c(=O)c(C(=O)O)cn4c3c2SCC4)CC1`, the Potency entry in assay [1], in assay [3], in assay [5], in assay [17], in assay [12] and in assay [11] was “inactive” in each case. In addition, the outcome in assay [2], in assay [4], in [19], in assay [18], in assay [6] and in assay [15] was inactive. In addition, the compound was called inactive in assay [16], in [7], in assay [8], in [9] and in assay [10].

Regarding `CCCCN1C[C@H](O)[C@@H](O)[C@H](O)[C@H]1CO`, the Potency result in assay [1], in assay [3], in [17], in assay [13] and in assay [11] was “inactive” in each case. For the same compound, the result in assay [2], in assay [4], in [6], in [15], in assay [16] and in assay [7] was inactive. For the same compound, the compound was classed as inactive in assay [8], in assay [9] and in [10].

Regarding `OCc1c2ccccc2cc2ccccc12`, the Potency entry in assay [1], in assay [5], in [12] and in assay [14] was “inactive” each time. The call in assay [4], in assay [6], in assay [15], in assay [16], in [7] and in [8] was inactive. Further, the compound was classed as inactive in assay [9] and in assay [10].
